The values that follow come from PubChem BioAssay AID1775 (NMMLSC, 2009).

Molecules are shown by their SMILES. Where “and” joins values, the source holds several entries; their conditions need not be identical. Equal values may be shown once. Hit rate of the full screen: of about 220,000 compounds, about 820 (0.37%) were called active. What follows is part of a selection rich in actives, with near analogues and random picks from the rest. Unmarked numbers belong to inactive results. No stated cut-off is given here; in the data, active means fluorescence above about 47; inactive means the rest.

This assay in a line: green autofluorescence of compounds with avidin beads – biophysical, 488/530 nm, flow cytometry, artefact control, profiling panel (AID 1775). The conditions noted are these: compound fluorescence 488/530 nm, at 10 µM, stronger effect = higher value. (Flow cytometry measures light scatter and fluorescence of single cells or particles in a stream.)
Take `CCOC(=O)/C=C/CN(C(=O)OC(C)(C)C)S(=O)(=O)N1CC=CC1`: the fluorescence (KMESF) is 9.
Regarding `CC(C)CCNC(=O)CN(C(=O)Cn1nnc(-c2ccc(F)cc2)n1)C1CCCC1`, the fluorescence (KMESF) was 14.
In the case of `O=C(NC(=S)Nc1ccc(S(=O)(=O)N2CCOCC2)cc1)c1ccccc1[N+](=O)[O-]` it was 10.
Next, `N#CCSc1nn(-c2ccc(F)cc2)c(=S)s1`: 24; `CCOCN(C(=O)Cn1c(C(C)O)nc2ccccc21)c1c(C)cccc1CC` (stereo not given): 57 (active).
In the case of `Cc1nnc(Nc2ccccc2F)s1` it was 5; in that of `CCOC(=O)c1nc(C)n(-c2ccc(Cl)cc2Cl)n1`, 8; in that of `COc1cc(/C=C/C(=O)OCC(=O)N2CCOCC2)ccc1OCC#N`, 10.
On to `O=C(CCc1[nH]c2ccccc2c1Sc1ccccc1)N(CCO)CCO`, for which the fluorescence (KMESF) was 16.
In the case of `C/C=C/C(=O)Nc1ccc(N2CCN(c3ccc(C(F)(F)F)cn3)CC2)nc1` it was 8; in that of `N=C(N)SCc1cccc2ccccc12`, 68 (active); in that of `Brc1ccc(CSc2ccc(-c3ccco3)nn2)cc1`, 13.
Next, `O=C(O)Cc1csc(-c2cccc(Oc3ccccc3)c2)n1`: 6 and 3; `CCOC(=O)c1sc(NC(=O)c2ccncc2)nc1C`: 4; `CCCCCCCCCCCCC(NC(C)=O)(C(=O)OCC)C(=O)OCC`: 6.
Next, `CCN(CC)C(=O)CC(c1ccc2c(c1)OCO2)c1c(OC)cc(OC)c2c(-c3ccccc3)cc(=O)oc12` (stereo not given): 8; `Cc1nc(-c2ccc(Cl)cc2)sc1C1(C)CC(c2ccccc2F)=NO1` (stereo not given): 7; `Cc1ccc(-n2c(C)cc(C(=O)CSc3nnc4ccccn34)c2C)cc1`: 11.
Consider `CCOC(=O)c1sc(NC(=O)CSc2n[nH]c(CC)n2)nc1C`, for which the fluorescence (KMESF) is 15.
In the case of `CC(CCc1ccccc1)NC(=O)c1ccc(Br)o1` (stereo not given) it was 8; in that of `O=S(=O)(NCCc1csc(-c2ccccc2)n1)c1cccnc1`, 5.
On to `COC(=O)CNC(=O)c1ccc(OC2CCN(C(=O)C3CC3)CC2)cc1`, for which the fluorescence (KMESF) was 7.
Next, `O=C(Nc1cccc(-c2nc3ccccc3[nH]2)c1)c1ccc(C(=O)Nc2cccc(-c3nc4ccccc4[nH]3)c2)cc1`: 151 (active).
With `Cc1nnc(OCC(=O)NCCC2=CCCCC2)c2ccccc12`, the fluorescence (KMESF) was 20.
Next, `Fc1cccc(Cl)c1CSc1ccc(-c2ccco2)nn1`: 49 (active).
Regarding `Cc1ccccc1CN1CCN(C(=O)c2cccc(F)c2)CC1`, the fluorescence (KMESF) was 4.
In the case of `O=C(CCc1ccccc1)NCCc1cccs1` it was 6; in that of `CN(C)S(=O)(=O)Oc1ccccc1C(=O)Nc1ccccc1Cl`, 81 (active); in that of `COC(=O)c1c(C)oc(C)c1S(=O)(=O)NCc1ccc(Cl)cc1`, 6.
On to `Fc1ccccc1C(c1nnnn1Cc1ccc2c(c1)OCO2)N1CCN(Cc2ccccc2)CC1` (stereo not given), for which the fluorescence (KMESF) is 5.
In the case of `CC(C)CC(=O)N1CCC(O)(CS(=O)(=O)Cc2ccccc2)CC1` it was 7; in that of `O=C(COC(=O)C12CC3CC(CC(C3)C1)C2)NCc1ccco1`, 56 (active).
In the case of `O=C(NCCOc1ccccc1Cl)C(=O)Nc1ccccc1` it was 2; in that of `COc1ccc(Nc2ncc(F)c(N3CCOCC3)n2)cc1`, 5; in that of `CC(=O)NCC(=O)N1CCCC(C(=O)c2ccc3c4c(cccc24)CC3)C1` (stereo not given), 80 (active).
Next, `O=C(CN1CCN(c2ccc(Cl)cc2)CC1)N1CCCC1`: 13; `Cc1ccc2c(C)c(C(=O)N3CCC(N4CCC(C(=O)NC5CC5)CC4)CC3)oc2c1`: 8; `COC(=O)c1cn(C(=O)c2ccc(Cl)cc2)c2ccccc12`: 4.
On to `CC(C)(C)Nc1c(-c2cccs2)nc2ccccn12`, for which the fluorescence (KMESF) is 9.
Next, `Cc1cc(OC(=O)c2ccccc2)c([N+](=O)[O-])c(=O)[nH]1`: 13; `CC(NC(=O)COC(=O)c1cc(=O)[nH]c2ccccc12)c1ccccc1` (stereo not given): 7.
In the case of `CCNC(=O)COc1cc(C)c(Br)c(C)c1` it was 9; in that of `CC(O)c1nc2ccccc2n1Cc1ccc([N+](=O)[O-])cc1` (stereo not given), 7; in that of `CC(=O)N(OCc1ccc(OC(C)C)c(Cl)c1)C(C)=O`, 8.
In the case of `CN=C(c1ccccc1)c1c(C)cccc1C`, the fluorescence (KMESF) is 1.
In the case of `CC(C)OCCCNc1nc2c(c(=O)n(Cc3ccccc3F)c(=O)n2C)n1C` it was 16.
In the case of `CN(CC(=O)NC1CCCCC1)S(=O)(=O)c1ccc(Br)s1` it was 32.
In the case of `Cc1ccnc(NC(=O)CCC(=O)N(CC(=O)NCCc2ccccc2)Cc2cccs2)c1` it was 9; in that of `O=C(NC1CC1)c1ccc2c(c1)NC(=O)c1ccccc1S2`, 80 (active).
As to `COC(=O)c1c(NC(=O)CN(c2ccc(C)c(C)c2)S(C)(=O)=O)sc2c1CCCC2`, the fluorescence (KMESF) is 7.
Next, `CCOc1ccc(Br)cc1CSC(=N)N`: 8; `Cc1cc(C)nc(/N=C2\NC(=O)CC(C(=O)O)N2c2ccc(Cl)cc2Cl)n1` (stereo not given): 66 (active); `C=CC1C(OC2OC(CO)C(O)C(O)C2O)OC=C(C(=O)OC)C1CC1CC(=O)CC(CC(=O)CCc2ccc(O)cc2)O1` (stereo not given): 8.
Next, `Clc1ccc(C2CC(c3cccs3)n3ncnc3N2)cc1Cl` (stereo not given): 7; `CN(CCOc1ccccc1)Cc1nc2cc(Cl)ccc2c(=O)[nH]1`: 19.
Next, `Clc1ccc(C[n+]2cc(-c3ccccc3)n3c2CCC3)cc1`: 7; `CC(C(=O)NC1CCCC1)N(c1ccc(Oc2ccccc2)cc1)S(C)(=O)=O` (stereo not given): 9.
Consider `COC(=O)c1c(C(=O)OC)c(-c2cccc(C)c2)n2c1CS(=O)C2` (stereo not given), for which the fluorescence (KMESF) was 7.
Next, `Cc1ccccc1C(OCCN(C)C)C1CCCCC1` (stereo not given): 13; `CCOC(=O)C(C)Sc1nnc(CSc2nc3nc(C)cc(C)n3n2)o1` (stereo not given): 15.
In the case of `Cc1cc(C(=O)NCCc2ccc(Cl)cc2)n(-c2ccccc2)n1` it was 6; in that of `O=C(/C=C/c1ccco1)Nc1cccc(-c2nc3ccccc3[nH]2)c1`, 9; in that of `CCOc1ccc(-c2nnc(-c3ccco3)o2)cc1`, 8.
In the case of `O=C(CCCCn1c(=O)[nH]c2ccccc2c1=O)NCc1ccc2c(c1)OCO2` it was 81 (active); in that of `CNC(=S)N1CCC(NC(=O)C(Cc2ccc(F)cc2)NC(C)=O)CC1` (stereo not given), 10.
Turning to `COC(=O)CSc1ccc2nnc(CCNS(=O)(=O)c3ccc(C)cc3)n2n1`, the fluorescence (KMESF) was 4.
Next, `CC(C)COC(=O)n1c(=O)oc2ccc(S(=O)(=O)N3CCCCC3)cc21`: 7; `O=C(O)CCC(=O)N(Cc1cccs1)Cc1cccs1`: 74 (active).
Next, `O=C1CC(N2CCN(c3ccc(F)cc3)CC2)C(=O)N1c1ccccc1` (stereo not given): 9; `COc1cc(OC)cc(-c2nc3nc(C)c(CCC(=O)NCc4ccco4)c(C)n3n2)c1`: 59 (active); `S=C(NCCc1ccccc1)NCc1ccccc1Cl`: 13.
In the case of `COc1ccc(/C(=N\O)c2nccc3cc(OC)c(OC)cc23)cc1OC` it was 7.
`CN(C)/C(=N\OC(=O)c1ccccc1)c1nonc1N`: the fluorescence (KMESF) was 8.
Consider `N/C(=N\OC(=O)CCn1cccc(C(F)(F)F)c1=O)c1ccc(OC(F)(F)F)cc1`, for which the fluorescence (KMESF) is 8.
In the case of `C=CCn1c(=S)sc2c(=O)[nH]c(C)nc21` it was 3.
